# Assay results published in the supplement of paper PMC9446081.
# The whole screen tested about 39,000 compounds, of which about 220 (0.56%) showed activity. What follows is part of a selection rich in actives, with near analogues and random picks from the rest.
# System: Escherichia coli K-12 BW25113
# Test: relative growth (OD600 normalised to plate interquartile mean) (fraction); higher = less growth inhibition, active = 0.2 or less
# Settings: 50 µM; LB; incubation time: overnight (16-24 h)
# 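Also: Wild-type cells incubated without shaking, value is the mean of two biological replicates.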
row,Structure (SMILES),relative growth
1,O=c1[nH]c(=O)n([C@H]2C[C@H](O)[C@@H](CO)O2)cc1Br,0.944 (inactive)
2,O=C(C[C@H]1C[C@@H]2c3cc(NC(=O)Cc4ccncc4)ccc3O[C@@H]2[C@@H](CO)O1)NCCN1CCCCC1,0.983 (inactive)
3,CCn1cc(C(=O)O)c(=O)c2cc(F)c(N3CCNCC3)cc21,0.0456 (active)
4,NS(=O)(=O)c1ccc(O)c([N+](=O)[O-])c1,0.992 (inactive)
5,Cc1ccc(S(=O)(=O)N(C)C[C@@H]2Oc3ccc(NS(=O)(=O)c4ccc(F)cc4)cc3C(=O)N([C@H](C)CO)C[C@@H]2C)cc1,1.08 (inactive)
6,C[C@@H]1CCCCO[C@H](CN(C)Cc2ccccc2)[C@@H](C)CN([C@@H](C)CO)C(=O)c2cc(NS(=O)(=O)c3ccc(Cl)cc3)ccc2O1,0.981 (inactive)
7,C[C@H]1CN([C@@H](C)CO)S(=O)(=O)c2ccc(-c3cncnc3)cc2O[C@@H]1CN(C)C(=O)NC1CCCC1,1 (inactive)
8,Cc1ccc(S(=O)(=O)N(C)C[C@@H]2Oc3c(NC(=O)c4ccncc4)cccc3C(=O)N([C@@H](C)CO)C[C@H]2C)cc1,0.999 (inactive)
9,CN(C)[C@@H]1C(=O)[C@@H](C(N)=O)C(=O)[C@@]2(O)C(=O)[C@H]3C(=O)c4c(O)ccc(Cl)c4[C@@H](O)[C@H]3C[C@@H]12,0.0324 (active)
10,NC[C@H]1OB(O)c2c(OCCCO)cccc21,0.04 (active)
11,Oc1c(I)cc(I)c2cccnc12,1.04 (inactive)
12,Cc1noc(C)c1NC(=O)Nc1ccc2c(c1)C(=O)N([C@@H](C)CO)C[C@@H](C)[C@@H](CN(C)C(=O)c1ccccc1)OCCCC[C@@H](C)O2,0.977 (inactive)
13,O=C(O)c1cnc(N2CCCC2)nc1,1.03 (inactive)
14,C[C@H]1CN([C@@H](C)CO)C(=O)c2cc(NC(=O)Nc3ccc(F)cc3)ccc2O[C@H]1CN(C)S(C)(=O)=O,1.02 (inactive)
15,Cc1noc(C)c1NC(=O)N(C)C[C@@H]1Oc2c(NC(=O)c3ccncc3)cccc2C(=O)N([C@H](C)CO)C[C@@H]1C,1 (inactive)
16,Cn1cnc(S(=O)(=O)N2C[C@@H](O)COC[C@H]3O[C@@H](CC(=O)N4CCN(c5ccccc5)CC4)CC[C@@H]32)c1,1.02 (inactive)
17,C[C@H]1CN([C@@H](C)CO)C(=O)Cc2cc(NC(=O)CCN3CCOCC3)ccc2O[C@@H]1CN(C)Cc1ccccc1,1.01 (inactive)
18,Cc1cc(C)n(CCNC(=O)[C@H]2CCCN(c3cccc4c3C(=O)N(Cc3ccc5c(c3)OCO5)C4=O)C2)n1,0.993 (inactive)
19,Cc1noc(C)c1S(=O)(=O)N(C)C[C@H]1Oc2c(NS(=O)(=O)c3cn(C)cn3)cccc2C(=O)N([C@H](C)CO)C[C@@H]1C,0.992 (inactive)
20,CN(C)CC(=O)N[C@@H]1C=C[C@H](CC(=O)NCCN2CCCCC2)O[C@@H]1CO,0.999 (inactive)
21,C[C@H](CO)N1C[C@H](C)[C@H](CN(C)C(=O)Nc2ccc(N3CCN(C)CC3)cc2)OCc2cnnn2CCCC1=O,0.983 (inactive)

row,Structure (SMILES),relative growth
1,Cc1cc(C(=O)Nc2cccc3c2O[C@@H](CN(C)C(=O)Nc2ccc4c(c2)OCO4)[C@@H](C)CN([C@@H](C)CO)C3=O)n(C)n1,0.987 (inactive)
2,CCCC[P+](CCCC)(CCCC)Cc1ccc(NC(=O)[C@@H](Cc2ccc3ccccc3c2)N=C(NC2CCCCC2)NC2CCCCC2)cc1,0.0386 (active)
3,COc1ccc(C(=O)Nc2ccc3c(c2)C(=O)N(C)[C@@H]2CC[C@H](CC(=O)NCC4CC4)O[C@@H]2CO3)cc1,0.982 (inactive)
4,COc1ccccc1-c1ccc2c(c1)O[C@H](CN(C)C(=O)c1ccncc1)[C@@H](C)CN([C@H](C)CO)S2(=O)=O,1.01 (inactive)
5,NCc1ccccc1-n1cccn1,1 (inactive)
6,CCc1nnc(N)[nH]1,0.947 (inactive)
7,Nc1nnc(C(=O)c2ccccc2N)s1,0.951 (inactive)
8,CC1=C(C(=O)O)N2C(=O)[C@H](NC(=O)[C@@H](N)c3ccccc3)[C@H]2SC1,1.02 (inactive)
9,CN1CCN(c2c(F)cc3c(=O)c(C(=O)O)cn(CCF)c3c2F)CC1,0.0442 (active)
10,C=CC1=C(C(=O)O)N2C(=O)C(NC(=O)C(=NO)c3csc(N)n3)C2SC1 (stereo unspecified),0.05 (active)
11,COC1C=COC2(C)Oc3c(C)c(O)c4c(O)c(c5c(nc6cc(C)ccn65)c4c3C2=O)NC(=O)C(C)=CC=CC(C)C(O)C(C)C(O)C(C)C(OC(C)=O)C1C (stereo unspecified),0.0499 (active)
12,Cc1ccc(S(=O)(=O)Nc2ccc3c(c2)CC(=O)N([C@@H](C)CO)C[C@@H](C)[C@H](CN(C)CC2CC2)O3)cc1,1.02 (inactive)
13,C[C@@H]1CCCCO[C@H](CN(C)Cc2ccccc2)[C@@H](C)CN([C@H](C)CO)C(=O)c2cc(NC(=O)C3CCCCC3)ccc2O1,0.995 (inactive)
14,COc1ccc2c(c1OCc1ccccc1)C[C@@H](C(=O)O)N(C(=O)C(c1ccccc1)c1ccccc1)C2,1.02 (inactive)
15,C[C@@H]1CN([C@@H](C)CO)C(=O)c2cc(-c3ccc(C(=O)N(C)C)cc3)cnc2O[C@H]1CN(C)C(=O)c1cccnc1,1.03 (inactive)
16,C[C@@H]1CCCCO[C@@H](CN(C)C(=O)C2CCCCC2)[C@H](C)CN([C@H](C)CO)C(=O)c2cc(NS(=O)(=O)c3ccccc3)ccc2O1,0.989 (inactive)
17,CCCCCCCCCCCCCCCC(=O)OC[C@@H](NC(=O)C(Cl)Cl)[C@H](O)c1ccc([N+](=O)[O-])cc1,1.03 (inactive)
18,NC(=O)NN=Cc1ccc([N+](=O)[O-])o1,0.0474 (active)
19,C[C@@H]1CN([C@@H](C)CO)C(=O)c2cc(-c3ccc(F)cc3)cnc2O[C@@H]1CN(C)C(=O)Cc1ccccn1,0.977 (inactive)
20,C[N+](C)(C)CCCCCC[N+](C)(C)C.[Br-].[Br-],0.862 (inactive)
21,COC(=O)NN=Cc1c[n+]([O-])c2ccccc2[n+]1[O-],0.574 (inactive)

row,Structure (SMILES),relative growth
1,COc1ccc(C#Cc2ccc3c(c2)O[C@@H](CN(C)C(=O)CN2CCOCC2)[C@@H](C)CN([C@H](C)CO)S3(=O)=O)cc1,0.997 (inactive)
2,Cc1ccc(S(=O)(=O)N(C)C[C@@H]2Oc3c(NS(=O)(=O)c4ccc(F)cc4)cccc3C(=O)N([C@H](C)CO)C[C@@H]2C)cc1,1.01 (inactive)
3,C[C@H]1CN([C@@H](C)CO)C(=O)c2cccc(NS(=O)(=O)c3cn(C)cn3)c2O[C@@H]1CN(C)S(=O)(=O)c1cccs1,1.01 (inactive)
4,C[C@H](CO)N1C[C@H](C)[C@@H](CN(C)C(=O)Nc2cccc3ccccc23)OCCCC[C@H](C)Oc2ccc(NS(C)(=O)=O)cc2C1=O,1.01 (inactive)
5,COc1ccc(CN(C)C[C@H]2Oc3ccc(NC(=O)Nc4ccc(C(F)(F)F)cc4)cc3CC(=O)N([C@@H](C)CO)C[C@H]2C)cc1,0.99 (inactive)
6,COC1(NC(=O)Cc2cccs2)C(=O)N2C(C(=O)[O-])=C(COC(N)=O)CSC21.[Na+] (stereo unspecified),0.0688 (active)
7,C[C@@H]1CN([C@H](C)CO)S(=O)(=O)c2ccc(-c3cccc(C#N)c3)cc2O[C@@H]1CN(C)C(=O)c1cccnc1,1.01 (inactive)
8,CN(C)c1ccc(O)c2c1C[C@@H]1C[C@@H]3[C@@H](N(C)C)C(=O)C(C(N)=O)=C(O)[C@]3(O)C(=O)[C@H]1C2=O,0.0589 (active)
9,C[C@H]1c2cccc(O)c2C(=O)C2=C(O)[C@]3(O)C(=O)[C@@H](C(N)=O)C(=O)[C@@H](N(C)C)[C@@H]3[C@@H](O)[C@@H]21,0.0376 (active)
10,CO[C@@H]1[C@@H](OC(=O)c2ccc(C)[nH]2)[C@@H](O)[C@@H](Oc2ccc3c(c2C)OC(=O)[C@H](NC(=O)c2[nH]cc(CC(=O)Nc4cc5ccc(O[C@@H]6OC(C)(C)[C@H](OC)[C@@H](OC(=O)c7ccc(C)[nH]7)[C@H]6O)c(C)c5oc4=O)c2C)C3)CC1(C)C,0.0629 (active)
11,O=C(CN1CCNCC1)c1ccc(F)cc1,1 (inactive)
12,COC(=O)C(=C1OC(=O)C(c2ccccc2)=C1O)c1ccccc1,0.951 (inactive)
13,Oc1c(I)cc(Cl)c2cccnc12,0.463 (inactive)
14,CCN1CCN(c2ccc(Nc3cc(N(C)C(=O)Nc4c(Cl)c(OC)cc(OC)c4Cl)ncn3)cc2)CC1,0.975 (inactive)
15,CC(=O)O,1.01 (inactive)
16,COc1ccc(CN(C)C[C@H]2OCCCC[C@H](C)Oc3ccc(NS(=O)(=O)c4ccc(C)cc4)cc3C(=O)N([C@H](C)CO)C[C@@H]2C)cc1,1 (inactive)
17,C[C@H]1CN([C@@H](C)CO)S(=O)(=O)c2ccc(C3=CCCC3)cc2O[C@@H]1CN(C)S(=O)(=O)c1ccc(F)cc1,1.02 (inactive)
18,COCC#Cc1cnc2c(c1)C(=O)N([C@H](C)CO)C[C@H](C)[C@@H](CN(C)S(=O)(=O)c1ccccc1)O2,1 (inactive)
19,COc1cccnc1N,0.99 (inactive)
